High-throughput results from PubChem.
An excerpt weighted towards active compounds, which were near 5.4% of everything screened.
Six1-Eya2 inh: blocks human Six1 binding to Eya2; activity change, % (test concentration not listed); 360,000 tested, 0.56% active; AID 651725; AlphaScreen GST-Six1/His-Eya2 binding, biochemical; stronger effect = lower value; in the data active means activity change below about -65%; inconclusive means mostly about -30% to -63%
Target sequence (O00167 whole entry, looked up): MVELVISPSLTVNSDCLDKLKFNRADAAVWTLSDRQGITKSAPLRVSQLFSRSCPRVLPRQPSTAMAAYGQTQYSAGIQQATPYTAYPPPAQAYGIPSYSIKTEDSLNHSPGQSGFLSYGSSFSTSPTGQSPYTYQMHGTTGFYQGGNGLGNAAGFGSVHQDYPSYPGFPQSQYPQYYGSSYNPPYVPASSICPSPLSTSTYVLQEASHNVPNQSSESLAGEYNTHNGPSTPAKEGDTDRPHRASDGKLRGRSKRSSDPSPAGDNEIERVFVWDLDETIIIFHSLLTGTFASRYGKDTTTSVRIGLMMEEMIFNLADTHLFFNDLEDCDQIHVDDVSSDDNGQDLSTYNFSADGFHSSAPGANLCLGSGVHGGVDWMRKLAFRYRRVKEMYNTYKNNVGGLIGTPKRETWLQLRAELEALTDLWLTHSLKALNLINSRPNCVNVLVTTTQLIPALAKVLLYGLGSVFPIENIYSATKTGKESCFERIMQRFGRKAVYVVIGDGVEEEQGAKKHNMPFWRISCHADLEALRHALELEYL
Target sequence (Q15475 whole entry, looked up): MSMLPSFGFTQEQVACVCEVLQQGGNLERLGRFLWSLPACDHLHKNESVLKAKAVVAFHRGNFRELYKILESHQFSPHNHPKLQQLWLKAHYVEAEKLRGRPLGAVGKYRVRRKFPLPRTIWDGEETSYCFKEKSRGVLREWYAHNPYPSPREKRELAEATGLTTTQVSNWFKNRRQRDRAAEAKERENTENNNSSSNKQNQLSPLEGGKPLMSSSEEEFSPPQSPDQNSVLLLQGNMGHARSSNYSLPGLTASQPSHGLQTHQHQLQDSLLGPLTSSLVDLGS
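Six1/Eya2 binding was read as AlphaScreen signal after compounds were pinned into GST-Six1 plus His-tagged Eya2 (5X stock 250/500 nM) in pH 8.0 Tris/NaCl/TCEP buffer, beads added, then incubated 1 h, 37 C, dark.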
p53 reactivation: restores transcriptional activity of mutant p53 | 320,000 tested, 0.063% active | H1299 p53-A138V BP100-luciferase reporter, luminescence, 24 h | AID 504706 | Potency, µM (titrated, usually from 92.2 µM), most hits filed as activators; further: nearly all actives have a fitted effect of over 45% in size
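p53-null H1299 cells stably carrying temperature-sensitive p53-A138V and a BP100-luciferase reporter were pinned with compounds (4-point, 1:5 series) and held 24 hrs at 37 deg C. Luminescence was read 10 min after detection reagent.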
CtBP-E1A inh: CtBP/E1A binding inhibition; AlphaScreen GST-E1A/His-CtBP binding, 1536-well; stronger effect = lower value; activity change, % (test concentration not listed); 340,000 tested, 0.49% active; AID 651724; in the data active means activity change below about -65%; inconclusive means mostly about -30% to -63%
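Homogeneous bead-based format: GST-tagged E1A captured on glutathione donor beads, His-tagged CtBP on nickel acceptor beads; compounds precede bead addition by 2 h at 37 °C.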
RORg inh: ROR gamma (mouse) transcription inhibition; 310,000 tested, 5.4% active; P51450; Drosophila S2 Gal4-RORgamma UAS-luciferase reporter, 20 h; Potency, µM (series often up to 53.6 µM), hits mostly inhibitors; AID 2551; further: nearly all actives have a fitted effect of over 60% in size
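Luminescence from a UAS-regulated Photinus luciferase reporter in stably transfected Drosophila Schneider cells is measured; decreased signal marks ROR gamma inhibition. Fusion expression is induced by 700 uM copper sulfate for 20 hr.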
Gal4-VP16 FLuc: Gal4-VP16 reporter inhibition counter-screen. Drosophila S2 Gal4-VP16 UAS-luciferase, luminescence, 20 h. Potency, µM (highest dose often 53.6 µM), actives largely listed as inhibitors. 310,000 tested, 3.5% active;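 further: Gal4-VP16 expression switched on by copper sulfate through the metallothionein promoter; nearly all actives have a fitted effect of over 50% in size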
A number is an active result; 0 = inactive; ? = inconclusive; - = no result given; [ ] = remark or other dose. Unless noted, the call rests on the fitted dose curve; in most records, active means well fitted curve in the direction sought with a large enough effect; inconclusive means small, poorly fitted or top-dose-only effect, or another doubt; inactive means no such curve, though single readings can be large; an effect the other way counts as inactive or inconclusive.

SMILES | Six1-Eya2 inh | p53 reactivation | CtBP-E1A inh | RORg inh | Gal4-VP16 FLuc
O=C(N/N=C/c1ccncc1)c1cc2ccccc2cc1O | 0 | 0 | 0 | ? | 0
COc1ccc(CCNc2nc(-c3ccccn3)cs2)cc1OC | -78.8 | 0 | - | ? | 0
COc1cccc(NC(=O)NCCCSC2CCCCC2)c1 | 0 | 0 | 0 | 0 | 0
C1CCCNCC1 | - | - | - | 0 | 0
COc1ccc2sc(N(CCCN(C)C)C(=O)c3ccc(S(=O)(=O)N4CCc5ccccc5C4)cc3)nc2c1 | 0 | 0 | 0 | - | -
COc1ccc(C(=O)COc2ccc(F)cc2)c(O)c1 | 0 | 0 | 0 | 0 | 0
CC(=O)c1c(C)nc(Nc2nc(C)c3cc(C)ccc3n2)nc1C | 0 | 0 | 0 | 4µM | ?
O=C(O)CCN1C(=O)/C(=C2\C(=O)N(Cc3ccccc3Cl)c3ccccc32)SC1=S | - | 0 | - | 0 | 0
CC(C)C1C(=O)N(Cc2cn(CC3CCCCC3)nn2)CCS(=O)(=O)N1Cc1ccc(-c2cccc(CO)c2)cc1 (stereo unspecified) | 0 | - | 0 | - | -
C#CCOc1c(Br)cc(/C=N\NC(=O)CN2CCOCC2)cc1OCC | 0 | 0 | 0 | 0 | 35.5µM
CNC(=O)C(=O)N/N=C/c1ccc(Br)cc1 | 0 | 0 | - | 0 | 0[10 µM]
Cc1ccccc1N1CCN(S(=O)(=O)CC23CCC(CC2NC(=O)C(N)CCS(C)(=O)=O)C3(C)C)CC1 (stereo unspecified) | - | - | - | 0 | 0
COCCNC(=S)N/N=C(\C)c1ccc(Cl)c(Cl)c1Cl | 0 | 0 | 0 | 4µM | 7.9µM
COc1ccc(OC)c(NC(=S)Nc2ccccc2)c1 | 0 | - | 0 | ? | 20µM
Cc1ccc(N2C(N)=C(C#N)C(c3cc(CN4CCOCC4)cs3)C3=C2CC(C)(C)CC3=O)cc1 (stereo unspecified) | 0 | 0 | 0 | 0 | 0
Cc1nc2cc(NC(=O)c3ccc(Br)s3)ccc2s1 | 0 | ? | 0 | 5.01µM | ?
Cc1ccc(NC(=S)Nc2cccnc2)c(S(=O)(=O)N2CCCCC2)c1 | 0 | 0 | 0 | ? | 15.8µM
CC(C)(C)CC(=O)Nc1ccc(Nc2ccccc2)cc1 | 0 | ? | 0 | 0 | 0
CCCn1c(-c2ccncc2)n[nH]c1=S | 0 | 0 | 0 | ? | 0
O=C(CSc1ccc(-c2ccccn2)nn1)NC1CCCC1 | -88 | 0 | -76 | 0 | 0
Cc1cccc(NC(=S)NNC(=S)NCc2ccccc2)c1 | 0 | 0 | 0 | 0 | 0
Nc1nc(N)c2sc3nc4c(cc3c2n1)CCC4 | -76 | 0 | -84 | 0 | 0
CC(=NNC(=S)Nc1ccc(C)cc1)c1ccccn1 | -85 | - | 0 | - | -
CCc1ccc(NC(=S)NC(=O)CC(C)C)cc1 | 0 | ? | 0 | 1.1µM | 1µM
CCN1CCCc2cc(CN(CCN3CCOCC3)C(=S)Nc3cccc(OC)c3)ccc21 | ? | 0 | 0 | 7.1µM | 0[10 µM]
SMILES | Six1-Eya2 inh | p53 reactivation | CtBP-E1A inh | RORg inh | Gal4-VP16 FLuc
S=c1[nH]nc(-c2ccc(Br)cc2)n1Cc1ccccc1 | 0 | 0 | 0 | 2.2µM | 5.6µM
Cc1ccc(C)c(OCc2nnc(N)s2)c1 | 0 | 0 | 0 | 13µM | 0
O=C(OCCCc1cc2ccccc2c(=O)o1)c1ccc2c(c1)OCO2 | 0 | 0 | 0 | - | -
O=C(Nc1ccc2ccccc2c1)[C@H]1C[C@@H]1[C@H](NP(=O)(c1ccccc1)c1ccccc1)c1ccccc1 | - | - | - | 0 | 0
CCCCC1=NN2C(=N)CC(=O)N=C2S1 | 0 | 0 | 0 | 10µM | 0
[O-][n+]1c2ccccc2c2n1CCN1CCOC21c1ccc(Cl)cc1 (stereo unspecified) | 0 | 0 | 0 | - | -
Cc1cccc(NC(=S)N/N=C/c2cccn2Cc2ccc(F)cc2)c1 | 0 | 0 | 0 | 0.199µM | 2.24µM
COC(=O)[C@@]1(Cc2ccccc2)[C@H]2c3cc(C(=O)N4CCCC4)n(CCN4CNCC4=O)c3C[C@H]2CN1C(=O)c1ccccc1 | - | - | - | 0 | 0
CC(C)(C)c1ccc(C(=O)Nc2ncn[nH]2)cc1 | 0 | 0 | 0 | 4µM | ?
CN(C)S(=O)(=O)c1ccc2nc(NC(=O)c3cccnc3)sc2c1 | 0 | - | 0 | 0 | 0
C[C@@]12C(=O)N(Cc3ccccc3)CC(=O)N1[C@H]1c3ccccc3OC[C@@H]1[C@@H]2c1ccccc1 | 0 | 0 | 0 | - | -
N/C(=N\NC(=O)Nc1ccc(Cl)cc1)c1ccccn1 | ? | 0 | -76 | 0 | 0
COc1ccc(/C=C\C(=O)c2c(O)ccc3c(C)cc(=O)oc23)cc1OC | 0 | 0 | 0 | 13µM | ?
C[C@@H](O)C(N)C(=O)O (stereo partly specified) | - | - | - | 0 | 0
Cc1c(Cl)ccc2c(C(=O)NC(C)c3ccncc3)cc(-c3ccncc3)nc12 (stereo unspecified) | - | 0 | - | ? | 13µM
Cc1ccc(-n2c(-c3ccncc3)n[nH]c2=S)c(C)c1 | 0 | 0 | 0 | 11µM | ?
CCOC(=O)c1sc(N)c(C(=O)Nc2ccccc2)c1C | 0 | 0 | 0 | 0 | 0
O=c1[nH]c2ccc(Cl)cc2c(=O)n1Cc1ccco1 | 0 | 0 | 0 | ? | ?
COc1ccc(-c2n(Cc3ccccc3)c3ccccc3[n+]2Cc2ccccc2)cc1 | 0 | 0 | 0 | 5.6µM | 5µM
CC(C)NC(=S)N/N=C/c1sc(N2CCCCC2)nc1-c1cccs1 | 0 | 0 | 0 | 1.4µM | ?
CCNC(=O)C/C(C)=N/NC(=O)C(=O)Nc1ccc(CC)cc1 | 0 | 0 | 0 | 0 | 0
Cc1nn(C)c(Cl)c1NC(=O)OCc1ccc(F)cc1 | 0 | 0 | 0 | ? | 1.8µM
O=C(N/N=C/c1sc(=O)n(Cc2ccc(Br)cc2)c1Cl)c1ccco1 | 0 | 0 | 0 | 11.2µM | ?
Cc1ccc(S(=O)(=O)NC(=S)NC2CCCCC2)cc1 | 0 | 0 | 0 | 3.2µM | 14µM
CCOC(=O)c1cc(-c2ccccc2)sc1NC(=S)Nc1cc(C)ccn1 | 0 | 0 | 0 | 1µM | 2.2µM
COC(=O)c1ccc(C(NC(=O)OCc2ccccc2)/C(C)=C/[C@@H](C)C(=O)NCc2cccnc2)cc1 (stereo partly specified) | - | - | - | ? | 0
COc1ccc(NC(=S)N(CCCN2CCCC(C)C2)Cc2cccs2)cc1 (stereo unspecified) | 0 | 0 | 0 | 11µM | 0
CCCN1C(=O)C(O)(CC(=O)c2ccc3c(c2)OCCO3)c2ccccc21 (stereo unspecified) | 0 | 0 | 0 | 0 | 0
CC1(C(=O)NS(=O)(=O)C2CC2)CCCN(C(=O)/C=C/c2ccccc2)C1 (stereo unspecified) | 0 | - | 0 | - | -
COc1ccc(OC)c(NC(=O)CSc2nncc(=O)n2N)c1 | 0 | 0 | 0 | 0 | 0
